# Measured values reported in PubChem BioAssay (NCATS).
# Inconclusive results are not listed. Entries that show only a call come without a potency. Active and inactive are the calls of the source. Unless noted, calls come from the whole dose curve.
# Tests used:
# [1] = molecular target: Peroxisome proliferator-activated receptor delta (Homo sapiens) (UniProt Q03181); experiment: qHTS assay for small molecule agonists of peroxisome proliferator-activated receptor delta signaling (AID 588534)
# Outline: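 Titration series tested in agonist mode on beta-lactamase reporter cells; 18 hrs at 37 C after a 5 hr pre-incubation. Readout: CCF4 fluorescence, 2 hrs RT. Hill equation gives EC50 and maximal response.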
# [2] = Primary qHTS for inhibitors of SARS-S pseudo-typed particle cell entry (AID 1479145); conditions: outcome: dose series up to 57.1 µM unless noted; note: nearly all actives have a fitted effect of over 45% in size; note: potency is the fitted concentration of half-maximal effect
# [3] = Primary qHTS for Huh7 cytotoxicity: counterscreen for inhibitors of MERS-S pseudotyped particle cell entry (AID 1479147); conditions: outcome: dose series up to 57.1 µM unless noted
# [4] = Primary qHTS for Vero E6 cytotoxicity: counterscreen for inhibitors of SARS-S pseudo-typed particle cell entry (AID 1479150); conditions: outcome: dose series up to 57.1 µM unless noted
# [5] = Cytotoxicity counterscreen for inhibitors of SARS-CoV-2 cell entry (AID 1645845); conditions: outcome: dose series up to 57.1 µM unless noted; note: nearly all actives have a fitted effect of over 50% in size
# Outline: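 Counterscreen run in the same HEK293-ACE2 line as the pseudotyped-particle entry assay, without particles. Viability after 48 h at 37 C was read as ATP luminescence, scaled between cell-containing and cell-free wells.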
# [6] = Primary qHTS to identify inhibitors of SARS-CoV-2 cell entry (AID 1645846); conditions: SARS-CoV-2 pseudovirus cell entry assay, luminescence; activity change, negative = inhibition: at 57.1 µM (top of the series) unless noted; note: nearly all actives have a fitted effect of over 45% in size; note: potency is the fitted concentration of half-maximal effect
# Outline: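 Data are normalized to wells receiving SARS-CoV-2-S pseudoparticles and those given bald particles. Entry signal was luciferase luminescence in stable hACE2 Expi293F cells, 48 hr post-infection, after 1 hr compound pretreatment.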
# [7] = VSVG counterscreen qHTS to identify inhibitors of SARS-CoV-2 cell entry (AID 1645847); note: nearly all actives have a fitted effect of over 65% in size; note: potency is the fitted concentration of half-maximal effect
# Outline: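 Counterscreen using VSV-G (not spike) pseudotyped MLV particles on ACE2-expressing Expi293F cells after 1 h compound preincubation; infection ran 48 h at 37 °C. Data normalized to VSV-G PP and bald-PP wells.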
# [8] = KB-8-5-11 P-gp reporter qHTS against the NCATS DSHEA and TCM libraries (AID 1919977; active = well fitted curve in the direction sought with a large enough effect; an effect the other way counts as inactive or inconclusive)
# Outline: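 Cells were seeded, allowed ~4 h to attach, dosed by pin tool (substance titrations), incubated ~72 h at 37C, then lysed with CellTiter-Glo for 30 min at room temperature before luminescence reading.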
# [9] = Primary qHTS for inhibitors of MERS-S pseudo-typed particle cell entry (AID 1479149); conditions: outcome: dose series up to 57.1 µM unless noted; note: nearly all actives have a fitted effect of over 60% in size
# [10] = Confirmatory qHTS to identify inhibitors of SARS-CoV-2 cell entry (AID 1645844); note: potency is the fitted concentration of half-maximal effect; nearly all actives have a fitted effect of over 45% in size
# Outline: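 HEK293-ACE2, overnight seeding; cpd 1 h, 37C/5% CO2; + SARS-CoV-2-S MLV PP (Wuhan-Hu-1, ΔC19); 48 h; Bright-Glo luminescence. Data normalised to S PP and bald PP wells.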
# [11] = NCATS anti-infectives library activity on the primary C. elegans qHTS viability assay (AID 1745855)
# Outline: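 Titration-based screen in worms: eggs hatched overnight in M9, L1 larvae fed TOP10 capsules in S medium with compound, incubated 21 °C for 7 days; fluorescent objects gated by size and intensity at days 0, 3 and 7.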
# [12] = molecular target: Glutathione peroxidase 1 (Homo sapiens) (UniProt P07203); experiment: Primary qHTS Assay for Inhibitors of Recombinant Selenoprotein Glutathione Peroxidase 1 (GPX1) (AID 1845191; active = well fitted curve in the direction sought with a large enough effect; an effect the other way counts as inactive or inconclusive; note: nearly all actives have a fitted effect of over 65% in size)
# Chain of Glutathione peroxidase 1 (Homo sapiens) (P07203 whole entry, looked up): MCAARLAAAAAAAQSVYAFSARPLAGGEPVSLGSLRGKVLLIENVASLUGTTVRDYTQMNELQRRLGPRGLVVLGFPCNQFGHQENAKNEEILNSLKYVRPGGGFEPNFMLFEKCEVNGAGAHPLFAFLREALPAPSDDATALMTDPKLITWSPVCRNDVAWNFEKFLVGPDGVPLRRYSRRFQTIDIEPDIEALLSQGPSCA
# Outline: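 GR-coupled readout: NADPH consumption tracked by fluorescence, ex 340/em 450 nm, at t=0 and after 15 min at RT. Final mix 10 nM GPX1, 1 mM GSH, 0.5 mM CHP, 0.5 mM NADPH, 100 nM GR, 0.01% BSA, following 30 min enzyme–compound preincubation.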
# [13] = molecular target: Alpha-galactosidase (Coffea arabica) (UniProt Q42656); experiment: Counterscreen for Glucocerebrosidase Inhibitors: qHTS Assay for Coffee Bean alpha-Galactosidase at pH 4.5 (AID 957; active = well fitted curve in the direction sought with a large enough effect; an effect the other way counts as inactive or inconclusive)
# Chain of Alpha-galactosidase (Coffea arabica) (Q42656 whole entry, looked up): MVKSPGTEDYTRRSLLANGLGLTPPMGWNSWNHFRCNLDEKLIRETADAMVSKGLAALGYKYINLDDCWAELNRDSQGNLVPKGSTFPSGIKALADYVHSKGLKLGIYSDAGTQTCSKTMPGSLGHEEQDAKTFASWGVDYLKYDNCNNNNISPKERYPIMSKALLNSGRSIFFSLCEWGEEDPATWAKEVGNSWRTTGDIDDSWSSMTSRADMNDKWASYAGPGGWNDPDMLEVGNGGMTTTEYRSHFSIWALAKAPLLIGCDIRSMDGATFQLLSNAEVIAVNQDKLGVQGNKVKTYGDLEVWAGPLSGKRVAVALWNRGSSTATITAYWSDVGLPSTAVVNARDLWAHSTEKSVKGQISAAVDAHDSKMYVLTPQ
# Outline: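 Fluorogenic read-out: 4-methylumbelliferone at Ex 365/Em 440 nm after NaOH/glycine stop (pH 10). Enzyme 2 nM, 4-MU-alpha-galactoside 80 uM, citrate buffer pH 4.5, 20 min RT; normalized to no-enzyme and enzyme controls.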
# [14] = Inducers of the Endoplasmic Reticulum Stress Response (ERSR) in human glioma: Validation (AID 504836; active = well fitted curve in the direction sought with a large enough effect; an effect the other way counts as inactive or inconclusive)
# Outline: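 Stably transfected U87-MG glioma cells carrying a GRP78-based luciferase sensor; 16 h compound incubation. Luminescence end-point read 10 min after Bright-Glo addition at room temperature.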
# Chain of Peroxisome proliferator-activated receptor delta (Homo sapiens) (Q03181 whole entry, looked up): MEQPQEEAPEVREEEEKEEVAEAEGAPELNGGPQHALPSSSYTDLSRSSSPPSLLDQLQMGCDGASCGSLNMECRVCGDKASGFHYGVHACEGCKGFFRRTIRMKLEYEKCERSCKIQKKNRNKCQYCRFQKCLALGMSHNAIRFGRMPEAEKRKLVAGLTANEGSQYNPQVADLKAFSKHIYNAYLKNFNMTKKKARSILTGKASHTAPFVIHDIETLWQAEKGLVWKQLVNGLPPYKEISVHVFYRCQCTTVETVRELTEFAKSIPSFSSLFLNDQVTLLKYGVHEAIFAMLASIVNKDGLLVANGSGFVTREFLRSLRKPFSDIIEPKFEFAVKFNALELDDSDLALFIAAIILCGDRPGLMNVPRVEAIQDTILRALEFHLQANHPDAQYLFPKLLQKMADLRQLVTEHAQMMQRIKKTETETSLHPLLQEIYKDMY
smiles,measurement,setting,value
CC[C@H]1OC(=O)[C@H](C)[C@@H](O[C@H]2C[C@@](C)(OC)[C@@H](O)[C@H](C)O2)[C@H](C)[C@@H](O[C@@H]2O[C@H](C)C[C@H](N(C)C)[C@H]2O)[C@](C)(O)C[C@@H](C)CN(C)[C@H](C)[C@@H](O)[C@]1(C)O,outcome,[1],inactive
same,Potency,[2],inactive
same,Potency,[3],inactive
same,Potency,[4],inactive
same,Potency,[5],inactive
same,Potency,[6],12.6 µM (active)
same,Potency,[7],inactive
CNCC(=O)OCc1cccnc1N(C)C(=O)OC(C)[n+]1cnn(C[C@](O)(c2cc(F)ccc2F)[C@@H](C)c2nc(-c3ccc(C#N)cc3)cs2)c1 (stereo partly drawn),Potency,[2],inactive
same,Potency,[3],inactive
same,Potency,[4],inactive
same,Potency,[5],inactive
C=C1/C(=C\C=C2/CCC[C@]3(C)[C@@H]([C@H](C)CCCC(C)(C)O)CC[C@@H]23)C[C@@H](O)C[C@@H]1O,Potency,[2],inactive
same,Potency,[3],inactive
same,Potency,[4],inactive
same,Potency,[5],inactive
CC1(COc2ccc(N3CCC(Oc4ccc(OC(F)(F)F)cc4)CC3)cc2)Cn2cc([N+](=O)[O-])nc2O1 (stereo not drawn),Potency,[2],inactive
same,Potency,[3],inactive
same,Potency,[4],inactive
same,Potency,[5],inactive
C=C1CC[C@H](O)CC1=C/C=C1\CCC[C@]2(C)[C@@H]([C@H](C)/C=C/[C@H](C)C(C)C)CC[C@@H]12,Potency,[2],inactive
same,Potency,[3],inactive
same,Potency,[4],inactive
same,Potency,[8],inactive
CCOC(=O)Cc1ccc(-c2ccccc2)cc1,Potency,[2],inactive
same,Potency,[3],inactive
same,Potency,[4],inactive
same,Potency,[5],inactive
C[C@H]1C[C@H]2[C@H]3CCC4=CC(=O)C=C[C@]4(C)[C@@]3(F)[C@@H](O)C[C@]2(C)[C@@]1(OC(=O)c1ccccc1)C(=O)CO,Potency,[2],inactive
same,Potency,[3],inactive
same,Potency,[4],inactive
same,Potency,[5],inactive
Cc1cc(-c2ccc(N=Nc3ccc4c(S(=O)(=O)O)cc(S(=O)(=O)O)c(N)c4c3O)c(C)c2)ccc1N=Nc1ccc2c(S(=O)(=O)O)cc(S(=O)(=O)O)c(N)c2c1O,Potency,[2],inactive
same,Potency,[9],inactive
COC[C@H]1C[C@@H](c2ncc(-c3ccc4c(c3)COc3cc5c(ccc6[nH]c([C@@H]7CC[C@H](C)N7C(=O)[C@@H](NC(=O)OC)C(C)C)nc65)cc3-4)[nH]2)N(C(=O)[C@H](NC(=O)OC)c2ccccc2)C1,Potency,[2],inactive
same,Potency,[3],inactive
same,Potency,[4],inactive
same,Potency,[10],0.341 µM (active)
same,Potency,[5],inactive
same,Potency,[7],1.52 µM (active)
N#Cc1c(N2C[C@@H]3NCCO[C@H]3C2)c(F)cc2c(=O)c(C(=O)O)cn(C3CC3)c12,Potency,[2],inactive
same,Potency,[3],inactive
same,Potency,[4],inactive
same,Potency,[5],inactive
C=C1CC[C@H](O)CC1=C/C=C1\CCC[C@]2(C)[C@@H]([C@H](C)CCCC(C)(C)O)CC[C@@H]12,Potency,[2],inactive
same,Potency,[3],inactive
same,Potency,[4],inactive
same,Potency,[5],inactive
CCCCCCCCCC(=O)OC1(c2ccc(Cl)cc2)CCN(CCCC(=O)c2ccc(F)cc2)CC1,Potency,[2],inactive
same,Potency,[3],inactive
same,Potency,[4],inactive
same,Potency,[5],inactive
Nc1nc(-n2cc(C(=O)O)c(=O)c3cc(F)c(N4CC(O)C4)c(Cl)c32)c(F)cc1F,Potency,[2],inactive
same,Potency,[3],inactive
same,Potency,[4],inactive
same,Potency,[5],inactive
CC[C@H]1OC(=O)[C@H](C)[C@@H](O[C@H]2C[C@@](C)(OC)[C@@H](O)[C@H](C)O2)[C@H](C)[C@@H](O[C@@H]2O[C@H](C)C[C@H](N(C)C)[C@H]2O)[C@](C)(OC)C[C@@H](C)C(=O)[C@H](C)[C@@H](O)[C@]1(C)O,Potency,[2],inactive
same,Potency,[3],inactive
same,Potency,[4],inactive
same,Potency,[5],inactive
same,"activity change, negative = inhibition",[6],-13%
COC(=O)N[C@H](C(=O)N1CC2(CC2)C[C@H]1c1ncc(-c2ccc3c(c2)C(F)(F)c2cc(-c4ccc5nc([C@@H]6[C@H]7CC[C@H](C7)N6C(=O)[C@@H](NC(=O)OC)C(C)C)[nH]c5c4)ccc2-3)[nH]1)C(C)C,Potency,[2],inactive
same,Potency,[3],inactive
same,Potency,[4],inactive
same,Potency,[5],inactive
C=C[C@@H]1C[C@]1(NC(=O)[C@@H]1C[C@@H](Oc2ncc(OC)c3ccc(Cl)cc23)CN1C(=O)[C@@H](NC(=O)OC(C)(C)C)C(C)(C)C)C(=O)NS(=O)(=O)C1CC1,Potency,[2],inactive
same,Potency,[3],inactive
same,Potency,[4],inactive
same,Potency,[7],10.8 µM (active)
CC(C)OC(=O)[C@H](C)N[P@](=O)(CO[C@H](C)Cn1cnc2c(N)ncnc21)Oc1ccccc1,Potency,[2],0.891 µM (active)
same,Potency,[9],inactive
same,Potency,[4],inactive
same,Potency,[10],0.0108 µM (active)
same,Potency,[5],inactive
same,"activity change, negative = inhibition",[6],-96.1%
same,Potency,[7],0.0096 µM (active)
same,Potency,[11],inactive
same,Potency,[12],inactive
CCC[C@H](NC(=O)[C@@H]1[C@H]2CCC[C@H]2CN1C(=O)[C@@H](NC(=O)[C@@H](NC(=O)c1cnccn1)C1CCCCC1)C(C)(C)C)C(=O)C(=O)NC1CC1,Potency,[2],inactive
same,Potency,[3],inactive
same,Potency,[4],inactive
same,"activity change, negative = inhibition",[6],0.184%
CC[C@@]1(O)C(=O)OCc2c1cc1n(c2=O)Cc2c-1nc1cc(F)c(C)c3c1c2[C@@H](N)CC3,Potency,[2],inactive
same,Potency,[3],inactive
same,"activity change, negative = inhibition",[6],-94.1%
CCN(CC)CCOC(=O)c1ccc(N)cc1Cl,Potency,[2],inactive
same,Potency,[3],inactive
same,Potency,[4],inactive
same,Potency,[5],inactive
CC(C)c1nc(CN(C)C(=O)N[C@@H](CCN2CCOCC2)C(=O)N[C@H](CC[C@H](Cc2ccccc2)NC(=O)OCc2cncs2)Cc2ccccc2)cs1,Potency,[2],inactive
same,Potency,[3],inactive
same,Potency,[4],inactive
same,Potency,[5],inactive
same,Potency,[7],21.5 µM (active)
C=C[C@]1(C)C[C@@H](OC(=O)CSCCN(CC)CC)[C@]2(C)[C@H](C)CC[C@]3(CCC(=O)[C@H]32)[C@@H](C)[C@@H]1O,Potency,[2],20 µM (active)
same,Potency,[3],inactive
same,Potency,[4],inactive
same,Potency,[5],inactive
same,Potency,[7],15.2 µM (active)
COc1ccc(C=CC(=O)O)cc1,Potency,[2],inactive
same,Potency,[3],inactive
same,Potency,[4],inactive
same,Potency,[5],inactive
same,"activity change, negative = inhibition",[6],-10.2%
CC1(C)C(/C=C/C=C/C=C/C=C2/N(CCCCS(=O)(=O)O)c3ccc4ccccc4c3C2(C)C)=[N+](CCCCS(=O)(=O)[O-])c2ccc3ccccc3c21,Potency,[2],inactive
same,Potency,[3],inactive
same,Potency,[4],inactive
same,Potency,[5],inactive
Cc1cc(N)c2ccccc2[n+]1CCCCCCCCCC[n+]1c(C)cc(N)c2ccccc21,outcome,[13],inactive
same,outcome,[14],inactive
same,"activity change, negative = inhibition",[2],-2.83% [at 11.4 µM] (inactive)
same,"activity change, negative = cytotoxicity",[3],1.39% [at 11.4 µM] (inactive)
same,"activity change, negative = cytotoxicity",[4],-0.518% [at 11.4 µM] (inactive)
same,"activity change, negative = cytotoxicity",[5],-25.1% [at 11.3 µM] (inactive)
